Results reported in PubChem BioAssay (Tox21).
“And” between values parts separate entries of the source, which are not always exact repeats. Identical values can stand only once. Inconclusive results are not listed. A structure can be active in one record and inactive in another. The source made the active and inactive calls. Unless noted, the call rests on the fitted dose curve; in most records, active means well fitted curve in the direction sought with a large enough effect in the repeat runs; inconclusive means weak or mixed curves; inactive means no such curve, though single readings can be large; an effect the other way counts as inactive or inconclusive.

Columns and labels:
[1] = biological target: Thyrotropin receptor (Homo sapiens) (UniProt P16473); experiment: qHTS assay to identify small molecule agonists of the thyroid stimulating hormone receptor (TSHR) signaling pathway (AID 1224843; calls by dose curve; further: nearly all actives have a fitted effect of over 45% in size)
Summary of the method: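 Compounds are titrated over 15 concentrations, in triplicate, onto TSHR-HEK293 cells seeded at 800/well. Plates sit 30 min at room temperature before cAMP-d2 and anti-cAMP cryptate are added; signal is read after a further hour.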

[2] = qHTS assay to identify small molecule agonists of the hypoxia (HIF-1) signaling pathway - cell viability counter screen (AID 1224844; calls by dose curve; further: nearly all actives have a fitted effect of over 50% in size)
Summary of the method: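 Viability counter screen: HRE-bla ME-180 cells plated 5 hrs before compound addition, treated 17 hrs at 37C and 5% CO2, then CellTiter-Glo added after the FRET reporter read; luminescence after 30 min.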

[3] = qHTS assay to identify small molecule agonists of H2AX (AID 1224845; active means well fitted activation curve with a large enough effect in the signal ratio in the repeat runs, not every such curve was filed as active; the % refers to the signal ratio)
Summary of the method: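 Wild-type CHO-K1 cells plated overnight, then exposed 3 hr at 37C to compounds at 15 concentrations (0.76% DMSO). Lysed, then HTRF anti-pH2AX(S139)-cryptate/anti-H2AX-d2 detection after 24 hr at room temperature; emissions 665 and 620 nm.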

[4] = qHTS assay to identify small molecule agonists of the hypoxia (HIF-1) signaling pathway (AID 1224846; active means well fitted activation curve with a large enough effect in the signal ratio in the repeat runs, not every such curve was filed as active; the % refers to the signal ratio)
Summary of the method: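 Agonist mode reporter screen. ME-180 cells stably expressing bla under HRE control received test compounds in DMSO for 17 hrs (37C, 5% CO2), and beta-lactamase activity was then detected with the CCF4-AM FRET substrate.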

[5] = qHTS assay to identify small molecule antagonists of the estrogen related receptor (ERR) signaling pathway from Tox21 library (AID 1224848); further: nearly all actives have a fitted effect of over 50% in size; further: potency means the concentration at half of the fitted maximal effect
Summary of the method: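 First, 2,000 ERR cells per well were plated and held 6 h at 37 C/5% CO2. Next, compounds in DMSO were pinned in and left 18 h at 37 C. Finally, ONE-Glo was added and luminescence read after 30 min at room temperature.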

[6] = qHTS assay to identify small molecule agonists of the estrogen related receptor (ERR) signaling pathway from Tox21 library (AID 1224849; calls by dose curve; further: nearly all actives have a fitted effect of over 15% in size); conditions: ERR reporter cell line, ONE-Glo luciferase, 18 h
Summary of the method: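 Quantitative HTS in agonist format: NTP ERR cell line, compounds transferred in DMSO after 6 h plating, 18 h incubation at 37 C, ONE-Glo luminescence endpoint.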

[7] = qHTS RealTime-Glo MT Cell Viability Assay in HepG2 cells - 24 hour (AID 1224867); further: nearly all actives have a fitted effect of over 50% in size
Summary of the method: (§1)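 Cell number in HepG2 cultures estimated from NanoLuc luminescence generated by metabolic reduction of a prosubstrate by living cells. The homogeneous, nonlytic format allowed repeated reads at 0, 8, 16, 24, 32 and 40 h of compound exposure.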

[8] = qHTS RealTime-Glo MT Cell Viability Assay in HEK293 cells - 32 hour (AID 1224868); further: top concentration of the series differs between compounds; nearly all actives have a fitted effect of over 50% in size
Summary of the method: (§2)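 Homogeneous bioluminescent viability format in HEK293 cells (600 cells/well). Following 5 h at 37 C/5% CO2, 23 nL compound was pintooled; the signal was measured repeatedly during 40 h incubation.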

[9] = A CellTox Green Cytotoxicity Assay to monitor cytotoxicity in HEK293 cells - 0 hour (AID 1224869); further: nearly all actives have a fitted effect of over 50% in size
Summary of the method: (§3)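 Dead-cell fluorescence measured kinetically: asymmetric cyanine dye, HEK293, 600 cells/well, 5 h settle, 23 nL cpd/DMSO, 37 C, reads 0–40 h every 8 h.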

[10] = qHTS RealTime-Glo MT Cell Viability Assay in HepG2 cells - 40 hour (AID 1224870); further: nearly all actives have a fitted effect of over 50% in size
Summary of the method: (§4)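 HepG2 cells mixed with RealTime-Glo MT reagents (NanoLuc plus cell-permeant prosubstrate) were seeded at 600 cells/well, incubated 5 h at 37 C/5% CO2, then pinned with compounds in DMSO; nonlytic luminescence tracked viability during 40 h treatment.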

[11] = A CellTox Green Cytotoxicity Assay to monitor cytotoxicity in HEK293 cells - 40 hour (AID 1224871); further: nearly all actives have a fitted effect of over 45% in size
Summary of the method: as §3

[12] = qHTS RealTime-Glo MT Cell Viability Assay in HEK293 cells - 16 hour (AID 1224872)
Summary of the method: as §2

[13] = qHTS RealTime-Glo MT Cell Viability Assay in HepG2 cells - 8 hour (AID 1224873); further: nearly all actives have a fitted effect of over 55% in size
Summary of the method: as §4

[14] = qHTS RealTime-Glo MT Cell Viability Assay in HEK293 cells - 40 hour (AID 1224874); conditions: RealTime-Glo luminescence; max response: stronger effect = lower value; further: nearly all actives have a fitted effect of over 50% in size
Summary of the method: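 600 HEK293 cells per well, dispensed already mixed with RealTime-Glo MT reagents. Compound dosing came 5 h later. The same wells were read for luminescence at 0, 8, 16, 24, 32 and 40 h of exposure at 37 C.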

[15] = A CellTox Green Cytotoxicity Assay to monitor cytotoxicity in HEK293 cells - 24 hour (AID 1224875); further: nearly all actives have a fitted effect of over 45% in size
Summary of the method: as §3

[16] = A CellTox Green Cytotoxicity Assay to monitor cytotoxicity in HepG2 cells - 16 hour (AID 1224876); further: nearly all actives have a fitted effect of over 45% in size
Summary of the method: (§5)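 First, HepG2 cells (600/well) mixed with reagent were plated; second, after 5 h at 37 C they received compounds via pintool; third, fluorescence was measured at 0 h through 40 h at 8 h intervals.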

[17] = qHTS RealTime-Glo MT Cell Viability Assay in HepG2 cells - 32 hour (AID 1224877); further: nearly all actives have a fitted effect of over 55% in size
Summary of the method: as §1

[18] = A CellTox Green Cytotoxicity Assay to monitor cytotoxicity in HepG2 cells - 24 hour (AID 1224878); further: nearly all actives have a fitted effect of over 45% in size
Summary of the method: as §5

[19] = A CellTox Green Cytotoxicity Assay to monitor cytotoxicity in HepG2 cells - 40 hour (AID 1224879); further: nearly all actives have a fitted effect of over 40% in size
Summary of the method: as §5

[20] = qHTS assay to identify small molecule agonists of H2AX - cell viability counter screen (AID 1224847; calls by dose curve; further: top concentration of the series differs between compounds; nearly all actives have a fitted effect of over 30% in size)
Summary of the method: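 Cytotoxicity counter screen in wild-type CHO-K1 cells: a 3 hr compound treatment at 37C across 15 concentrations, followed by CellTiter-Glo luminescence to gauge viable cells.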
On the % scale 0 is the no-effect control and ±100 the full control effect.

Chain of Thyrotropin receptor (Homo sapiens) (P16473 whole entry, looked up): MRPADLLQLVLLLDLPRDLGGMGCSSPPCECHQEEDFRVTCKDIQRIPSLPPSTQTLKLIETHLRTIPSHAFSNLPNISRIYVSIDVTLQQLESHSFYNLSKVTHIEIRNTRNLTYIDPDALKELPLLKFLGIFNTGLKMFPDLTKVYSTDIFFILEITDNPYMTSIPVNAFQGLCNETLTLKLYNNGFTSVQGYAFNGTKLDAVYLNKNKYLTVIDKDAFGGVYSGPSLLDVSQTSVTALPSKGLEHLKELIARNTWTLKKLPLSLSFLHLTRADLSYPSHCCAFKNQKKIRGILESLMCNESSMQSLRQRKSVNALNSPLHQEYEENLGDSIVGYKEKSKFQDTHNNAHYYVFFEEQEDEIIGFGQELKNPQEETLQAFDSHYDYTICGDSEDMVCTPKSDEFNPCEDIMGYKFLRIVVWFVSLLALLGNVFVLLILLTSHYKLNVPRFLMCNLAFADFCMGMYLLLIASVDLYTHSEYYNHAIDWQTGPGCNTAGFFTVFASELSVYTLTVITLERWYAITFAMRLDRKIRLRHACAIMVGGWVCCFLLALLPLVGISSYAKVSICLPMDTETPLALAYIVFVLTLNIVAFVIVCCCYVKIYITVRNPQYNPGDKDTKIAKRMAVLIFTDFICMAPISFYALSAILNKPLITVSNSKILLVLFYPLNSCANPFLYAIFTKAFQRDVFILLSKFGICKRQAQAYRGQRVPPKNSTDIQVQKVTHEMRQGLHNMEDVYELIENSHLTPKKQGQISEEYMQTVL

CC(O)CO (stereo unspecified)
inactive: outcome [1] | Potency [2] | outcome [3] | outcome [4] | Potency [5] | activity change, positive = activation ([6]; at 8.39 µM (top of the series)) -3.08% | activity change, positive = activation ([6]; at 92.4 µM (top of the series)) -3.85% and -1.76% | Potency [7] | Potency [8] | outcome [9] | Potency [10] | Potency [11] | Potency [12] | outcome [13] | max response [14] -4.92% and 4.28% and 2.26% | Potency [15] | Potency [16] | Potency [17] | Potency [18] | Potency [19]

CCCNC(=O)NS(=O)(=O)c1ccc(Cl)cc1
inactive: outcome [1] | Potency [2] | outcome [3] | outcome [4] | Potency [7] | Potency [8] | outcome [9] | Potency [11] | Potency [12] | outcome [13] | max response [14] 1.38% and -0.751% and 0.902% | Potency [15] | Potency [16] | Potency [17] | Potency [18] | Potency [19]

O=S(=O)(O)NC1CCCCC1
inactive: outcome [1] | Potency [2] | outcome [3] | outcome [4] | outcome [20] | Potency [7] | Potency [8] | outcome [9] | Potency [10] | Potency [11] | Potency [12] | outcome [13] | max response [14] 10.8% and 12.2% and -1.58% | Potency [15] | Potency [16] | Potency [17] | Potency [18] | Potency [19]

O=C(O)CCCCC(=O)O
inactive: outcome [1] | Potency [2] | outcome [3] | outcome [4] | Potency [7] | Potency [8] | outcome [9] | Potency [11] | Potency [12] | outcome [13] | max response [14] 4.36% and 16.9% and 2.15% | Potency [15] | Potency [16] | Potency [17] | Potency [18] | Potency [19]

OCCc1ccccc1
inactive: outcome [1] | Potency [2] | outcome [3] | outcome [4] | Potency [7] | Potency [8] | outcome [9] | Potency [10] | Potency [11] | Potency [12] | outcome [13] | max response [14] 6.34% and 10.1% and 6.75% | Potency [15] | Potency [16] | Potency [17] | Potency [18] | Potency [19]

CCCCC1C(=O)N(c2ccccc2)N(c2ccccc2)C1=O
inactive: outcome [1] | Potency [2] | outcome [3] | outcome [4] | activity change, positive = activation ([6]; at 42.5 µM (top of the series)) 2.49% | activity change, positive = activation ([6]; at 92.4 µM (top of the series)) -34.5% and -44.9% | Potency [7] | Potency [8] | outcome [9] | Potency [10] | Potency [11] | Potency [12] | outcome [13] | max response [14] -7.32% and -1.19% and 8.39% | Potency [15] | Potency [16] | Potency [17] | Potency [18] | Potency [19]
61.1 µM (active) and inactive: Potency [5]

CC(C)(Oc1ccc(C2CC2(Cl)Cl)cc1)C(=O)O (stereo unspecified)
inactive: outcome [1] | Potency [2] | outcome [3] | outcome [4] | Potency [7] | Potency [8] | outcome [9] | Potency [10] | Potency [11] | Potency [12] | outcome [13] | max response [14] 2.51% and 10.4% | Potency [15] | Potency [16] | Potency [17] | Potency [18] | Potency [19]

CC(=O)OCC(COC(C)=O)OC(C)=O
inactive: outcome [1] | Potency [2] | outcome [3] | outcome [4] | Potency [5] | activity change, positive = activation ([6]; at 42.5 µM (top of the series)) 6.67% | activity change, positive = activation ([6]; at 92.4 µM (top of the series)) -0.709% and 8.04% | Potency [7] | Potency [8] | outcome [9] | Potency [11] | Potency [12] | outcome [13] | max response [14] 1.3% and 11.6% and 13.6% | Potency [15] | Potency [16] | Potency [17] | Potency [18] | Potency [19]

Cc1cc(=O)[nH]c(=S)[nH]1
inactive: outcome [1] | Potency [2] | outcome [3] | outcome [4] | outcome [20] | Potency [7] | Potency [8] | outcome [9] | Potency [11] | Potency [12] | outcome [13] | max response [14] -0.127% and 3.69% and 0.841% | Potency [15] | Potency [16] | Potency [17] | Potency [18] | Potency [19]

O=NO
inactive: outcome [1] | Potency [2] | outcome [3] | outcome [4] | Potency [7] | Potency [8] | outcome [9] | Potency [11] | Potency [12] | outcome [13] | max response [14] 1.94% and 6.27% and -0.835% | Potency [15] | Potency [16] | Potency [17] | Potency [18] | Potency [19]
